Most compounds without a hit are left out; they make up all but 2.1% or so of the library.
eIF4H inh: inhibitors of RNA binding by human eIF4H; Q15056; eIF4H fluorescence polarization binding assay; AID 2012; inhibition, % at 35 µM; 290,000 tested, 0.94% active;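 further: calls also rest on retests at 20 µM and on dose response follow-up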
PABP1 MLLE inh: inhibitors of microRNA-mediated deadenylation, human PABP1 MLLE binding; GST-MLLE / FITC-PAM2 fluorescence polarization; inhibition, % at 20 µM; 360,000 tested, 0.36% active; in the data active means inhibition above about 35%, passing the limit was not always enough;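 further: plate controls were DMSO wells with GST-MLLE for no effect and wells lacking GST-MLLE protein for full effect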
PABP polyA inh: PABP-poly(A) binding inhibition. 290,000 tested, 1% active. inhibition, % at 35 µM. AID 2014. P11940. PABP-poly(A) RNA binding, fluorescence polarization;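 further: calls also rest on retests at 20 µM and on dose response follow-up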
CendR NRP1 mod: modulators of CendR peptide binding to human neuropilin-1 | O14786 | FAM-RPARPAR peptide binding to NRP-1, fluorescence polarization | inhibition, % at 25 µM | 360,000 tested, 0.85% active;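 active means inhibition or corrected inhibition above about 18%, plus a signal ratio from 0.5 to 1.5, limit read from the data, passing the limit was not always enough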
* = called active by the depositor; ? = inconclusive; . = no result given; + = active, no number. Unless noted, how the calls were made is not given here.

SMILES	eIF4H inh	PABP1 MLLE inh	PABP polyA inh	CendR NRP1 mod
COC(=O)c1sccc1NS(=O)(=O)c1ccccc1[N+](=O)[O-]	.	1	.	4
CC1Cc2ccccc2N1C(=S)NC(=O)c1ccco1 (stereo not drawn)	2.5*	5	68*	-25
O=C(C[C@H]1C[C@@H]2c3cc(NC(=O)c4ccc5c(c4)OCO5)ccc3O[C@@H]2[C@H](CO)O1)NCc1cc(F)ccc1F	.	-18	.	1
COC(=O)c1cc2c(C)nn(-c3ccccc3)c2s1	-5	-10	-3	31*
O=C(COc1ccc(-c2ccccc2)cc1)N1CCN(C(=O)c2cccnc2)CC1	1	-12	0	-7
COc1ccc(/C=C(/NC(=O)c2ccccc2)C(=O)N2CCCCC2)cc1OC	-4	12	-10	28*
COCCN1CC(C(=O)NCc2ncccc2C)CCC1=O (stereo not drawn)	-8	-6	-2	13
N#Cc1cccnc1N1CCN(C(C(=O)NC2CCCC2)c2ccco2)CC1 (stereo not drawn)	.	.	.	1
CCOc1ccc(NC(=O)CN2CCCC2c2cccs2)cc1S(=O)(=O)N1CCCCC1 (stereo not drawn)	.	10	.	-17
CCOc1ccc(CNC(=O)CN2C(=O)CSc3ccc(S(=O)(=O)N4CCOCC4)cc32)cc1	.	8	.	-12
CCC(C)N(C(=O)CSc1ccc(NC(C)=O)cc1)C1CCS(=O)(=O)C1 (stereo not drawn)	-16	45*	-5	1
Cc1cc2cc(CNC(=S)Nc3ccc(OC(F)(F)F)cc3)ccc2n1C	77	46*	-3	2
CCOc1ccc(-c2ccc(/C=C3/C(=N)N4C=CSC4=NC3=O)o2)c([N+](=O)[O-])c1	?	-10	-5	-41
Cc1cc(C(=O)CSc2nnc(-c3ccc(OC(F)F)cc3)o2)c(C)n1Cc1cccs1	57*	-118	85*	5
c1ccc(NC2=NCCCCS2)cc1	108*	-6	2	7
COc1ccc(C)cc1-n1nnnc1SCC(=O)NC(=O)NCc1ccco1	72*	-42	31	-9
COC(=O)c1c(Cl)c2n3ccccc3c(C)c(-c3ccccc3)c-2c1C(=O)OC	31	95	0	38*
COc1ccc(-n2cc(-c3ccccc3)c3c(N4CC(C)OC(C)C4)ncnc32)cc1 (stereo not drawn)	-14	5	-6	8
Cc1ccnc(NC(=O)COc2ccc3oc4c(c3c2)CCCC4)c1	-1	-7	-15	44*
O[C@H]1CN(Cc2cccs2)[C@@H](c2ccccc2)C[C@@H]1n1cc(-c2ccc(F)cc2)nn1	.	2	.	-1
CC1Cn2c(nnc2-c2cc3ccccc3cc2O)S1 (stereo not drawn)	-13	-6	-10	26*
O=C(O[C@@H]1Cc2c(O)cc(O)cc2O[C@@H]1c1cc(O)c(O)c(O)c1)c1cc(O)c(O)c(O)c1	80*	.	53*	.
C=CCn1c(=O)/c(=C\c2ccccn2)s/c1=C(/C#N)C(=O)NCC1CCCO1 (stereo not drawn)	?	-23	32	-89
COc1ccc2c(C)c(CC(=O)N3CCN(C(=O)C4COc5ccccc5O4)CC3)c(=O)oc2c1 (stereo not drawn)	-10	-8	8	3
CCC(C(=O)NC1CCN(C)CC1)c1ccccc1 (stereo not drawn)	8	-6	0	53*
SMILES	eIF4H inh	PABP1 MLLE inh	PABP polyA inh	CendR NRP1 mod
COCC1CCN(C(=O)c2oc3c(F)cccc3c2C)C1 (stereo not drawn)	-7	1	0	5
Cc1noc(C)c1-c1csc(N2CCC(C(N)=O)CC2)n1	.	40*	.	11
CCn1c(=O)n(CC(=O)NCC2CCCO2)c(=O)c2c3c(sc21)COC(C)(C)C3 (stereo not drawn)	6	-7	2	-2
c1cncc(COC2CCCN(Cc3nc(-c4cccs4)no3)C2)c1 (stereo not drawn)	-12	23	-8	-7
CNc1cccc2c1C(=O)c1ccccc1C2=O	78*	41*	+	17
O=C(N/N=C/c1cc(Br)c(Br)o1)c1cccnc1	?	59*	3	31*
COc1ccc(NC(=O)c2cc(Br)c(Br)s2)cn1	16	16	-9	-2
O=C(O)c1ccc(-n2c(-c3cc(-c4ccco4)[nH]n3)n[nH]c2=S)cc1	87*	1	61*	-94
CCn1c(CCn2c3ccccc3c3ccccc32)n[nH]c1=S	-1	14	9	40*
CCCc1cc2c(cc1N(C)S(=O)(=O)c1ccccc1)OCO2	.	16	.	12
CC(Oc1ccccc1F)c1nnc(SCC(=O)N(c2ccccc2)C2CCS(=O)(=O)C2)o1 (stereo not drawn)	.	-14	.	-1
O=C(COc1ccc(Br)cc1CO)Nc1ccc(S(=O)(=O)N2CCCC2)cc1	.	12	.	-8

Compound activity (PubChem BioAssay)
